# High-throughput results deposited in PubChem by National Center for Advancing Translational Sciences (NCATS).
# Rows were chosen to be rich in hits. Some 2.4% of all compounds tested hit in one or more screens of this group.
# D2 ag-1 = Beta-Arrestin HTS for Positive Allosteric Modulators of the Human D2 Dopamine Receptor: Agonists; D(2) dopamine receptor (Homo sapiens), P14416; DiscoveRx PathHunter D2 beta-arrestin, luminescence, 90 min; 100% = 57 uM dopamine signal; activation, % (no concentration beside the values); 360,000 compounds, 0.084% hits; AID 624465, 2012; in the data active = activation above about 40%; inconclusive = between about 15% and that limit
# Target sequence (P14416 whole entry, looked up): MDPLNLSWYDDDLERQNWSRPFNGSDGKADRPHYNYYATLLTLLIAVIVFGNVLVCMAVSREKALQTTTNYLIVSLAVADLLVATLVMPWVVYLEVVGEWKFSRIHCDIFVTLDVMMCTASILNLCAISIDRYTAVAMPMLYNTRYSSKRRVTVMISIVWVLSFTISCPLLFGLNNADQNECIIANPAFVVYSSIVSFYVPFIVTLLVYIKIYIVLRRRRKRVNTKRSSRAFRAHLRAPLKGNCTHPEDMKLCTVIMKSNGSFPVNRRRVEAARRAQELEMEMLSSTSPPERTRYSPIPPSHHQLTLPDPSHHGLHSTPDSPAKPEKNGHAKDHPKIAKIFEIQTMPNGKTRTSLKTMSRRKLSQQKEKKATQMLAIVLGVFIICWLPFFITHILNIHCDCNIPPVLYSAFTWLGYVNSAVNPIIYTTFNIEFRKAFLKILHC
#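 DiscoveRx PathHunter D2 beta-arrestin cells (2,100/well) attached overnight, then compound-stimulated 90 min at 37 C in HBSS/10 mM HEPES/0.1% Tween-20 buffer; beta-galactosidase complementation read by luminescence after 1 h at ambient temperature. Dopamine 57 uM final (EC100) as control.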
# D2 ag-2 = HTS Assay for Allosteric Agonists of the Human D2 Dopamine Receptor: Primary Screen for Agonists | D(2) dopamine receptor (Homo sapiens), P14416 | HEK293 T-REx D2 cells, calcium flux agonist mode | activation, % at 2 µM | 340,000 compounds, 0.53% hits | AID 485358, 2010;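 active = activation over 3 SD above normal in the single-dose calcium agonist read, cut at about 30% in these data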; note: 0% is about no effect
#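 Agonism scored from kinetic calcium signal (1 read/sec, 180 s) following compound pin transfer, after a 10 s baseline. Cells: HEK293 Trex line expressing inducible D2 receptor coupled to calcium, dye-loaded after overnight culture at 30 C.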
# D2 PAM-1 = HTS Assay for Positive Allosteric Modulators of the Human D2 Dopamine Receptor: Primary Screen for Potentiators; HEK293 T-REx D2, calcium flux, EC20 dopamine potentiation; potentiation, % at 10 µM; 340,000 compounds, 0.34% hits; AID 485347, 2010;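 active = potentiation over 3 SD above the plate norm, cut at about 30% in these data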; note: 0% is about no effect
#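 Using a no-wash calcium dye in inducible, force-coupled HEK293 Trex cells expressing D2, we tracked fluorescence each second for 180 s after compound, then for 180 s after EC20 dopamine to detect augmented signalling.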
# D2 PAM-2 = Beta-Arrestin HTS for Positive Allosteric Modulators of the Human D2 Dopamine Receptor: Potentiators; D(2) dopamine receptor (Homo sapiens), P14416; AID 624464, 2012; potentiation, % (test concentration not listed); DiscoveRx D2 beta-arrestin cells, luminescence, 90 min; 100% = 57 uM dopamine signal; 360,000 compounds, 0.23% hits; in the data active = potentiation above about 50%; inconclusive = mostly about 30% to 49%
#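 PathHunter beta-arrestin assay in DiscoveRx D2 cells. Compounds were added with an EC20 of dopamine (50 nM final) for 90 min at 37 deg C. Luminescence was read 1 h after detection reagent, with 57 uM dopamine as the EC100 control.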
# D2 antag = HTS Assay for Allosteric Antagonists of the Human D2 Dopamine Receptor: Primary Screen for Antagonists; D(2) dopamine receptor (Homo sapiens), P14416; HEK293 TREx D2 cells, calcium flux, dopamine EC80; inhibition, % at 10 µM; 340,000 compounds, 2% hits; in the data active = inhibition above about 30%; inactive = below that, where a call was filed; note: 0% is about no effect
#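 Cells plated overnight at 30 C with tetracycline; no-wash calcium dye, 30–90 min RT; 10 s baseline; compound pinned; 180 s read; EC80 dopamine added; another 180 s read.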
# D3 arrestin ag = qHTS of D3 Dopamine Receptor Agonist: D3 Dopamine Receptor B-arrestin Agonist Confirmatory Assay | 2,300 compounds, 4% hits | Potency, µM (series often up to 76.9 µM), inactives show at the top dose activation, actives largely listed as activators | shares compounds with D2 ag-2 | DiscoveRx D3 beta-arrestin cells, luminescence, 90 min | AID 720506, 2013;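 note: potency is the fitted concentration of half-maximal effect; 100% = dopamine control response; nearly all actives have a fitted effect of over 70% in size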
# D2 ag-3 = qHTS of D3 Dopamine Receptor Agonist: D2 Dopamine Receptor B-arrestin Agonist Counterscreen; shares compounds with D2 ag-2; DiscoveRx PathHunter D2 beta-arrestin, luminescence, 90 min; response scale: percent relative to full dopamine signal; Potency, µM (titrated, usually from 76.9 µM), without a hit: at the top dose activation, actives largely listed as activators; 2,300 compounds, 5.9% hits; note: potency is the fitted concentration of half-maximal effect; % of control where 0% means no effect; nearly all actives have a fitted effect of over 70% in size
# An asterisk follows results filed as active; ? = inconclusive; nt = no result shown. Unless noted, calls come from the whole dose curve; as a rule, active = well fitted activation curve with a large enough effect; inconclusive = small, poorly fitted or top-dose-only effect; inactive = flat fitted curve, though single readings scatter.
SMILES,D2 ag-1,D2 ag-2,D2 PAM-1,D2 PAM-2,D2 antag,D3 arrestin ag,D2 ag-3
O=C(Nc1c(C(=O)c2ccc(Cl)cc2)oc2ccccc12)c1cc(=O)c2ccccc2o1,nt,-1.4,7.9,nt,nt,nt,nt
CC(C)(C)C(=O)Nc1ccc(F)cc1[N+](=O)[O-],-3.0,32.3*,-1.6,-12.7,7.1,?,0.7%
O=C(O)C1C2C=CC(C2)C1C(=O)NCCc1ccccc1 (stereo unspecified),8.4,52.7*,-12.2,15.0,22.7,-0.1%,0.3%
Cc1ccc(C)c(S(=O)(=O)N2CCN(C(C(=O)Nc3ccc(F)cc3)c3ccccc3)CC2)c1 (stereo unspecified),-1.1,0.3,-4.2,-12.5,-8.0,nt,nt
CCOc1cccc(-c2c(C(=O)N/N=C/c3ccc(C)o3)nnn2-c2nonc2N)c1,-2.8,0.8,9.1,-1.5,9.2,nt,nt
Cc1cc(Nc2ccc(Cl)cc2)n2ncnc2n1,-1.9,0.4,5.3,-3.6,-2.6,nt,nt
COc1ccc(OC)c(NC(=O)C2CCCN(S(=O)(=O)c3c(C)noc3C)C2)c1 (stereo unspecified),-0.5,-0.3,-14.7,-4.3,43.7*,13.9%,6.0%
COc1ccc(-c2[nH]ncc2CN2CCCN(C(=O)c3ccco3)CC2)cc1F,3.5,nt,-18.4,-5.3,nt,-2.1%,4.7%
C/C(=N\NC(=O)c1ccc(Cn2cc(Br)cn2)o1)c1cccc(NC(=O)C(C)(C)C)c1,-0.6,2.0,-5.4,22.5,7.9,nt,nt
O=c1c2cc3c(nc2ncn1Cc1ccccc1F)CCCC3,nt,-1.1,4.3,nt,nt,nt,nt
COc1ccc(C(CC(=O)Nc2ccc(OC)c(OC)c2)N2Cc3ccccc3C2=O)cc1 (stereo unspecified),nt,nt,10.9,nt,nt,nt,nt
Cc1noc(C)c1COC(=O)CCOc1ccccc1,-3.0,0.1,-4.3,-7.4,-10.1,nt,nt
CCOC(=O)[C@H]1[C@H]2COc3ccc(OC)cc3[C@@H]2N2C(=O)c3cc(F)c(F)cc3NC(=O)[C@@]12C,-2.0,-0.3,-5.6,-10.6,6.8,nt,nt
Cc1nn(C(=O)c2ccc(Cl)cc2)c(C)c1S(=O)(=O)N1CCCCCC1,nt,-1.3,-2.5,nt,nt,nt,nt
Cc1ccc2c(c1)[nH]c1c(N3CCN(Cc4ccccc4)CC3)ncnc12,2.2,0.9,15.9,-32.1,-27.9,nt,nt
CC1CN(CCn2cnc3c(N)ncnc32)CC(C)O1 (stereo unspecified),-0.5,0.2,4.7,-4.1,45.8*,1.0%,-0.8%
O=C(Nc1ccc(N2CCOCC2)cc1)c1ccc(S(=O)(=O)N2CCCCC2)cc1,-1.6,2.5,-10.2,-14.6,3.6,-1.5%,-1.4%
CCOc1cccc(-c2c(C(=O)N/N=C(\C)c3cccs3)nnn2-c2nonc2N)c1,-4.9,18.5,8.5,2.0,15.6,-3.5%,-3.4%
Cc1ccc(S(=O)(=O)NCc2ccccc2)cc1C(=O)NC1CCC(C)CC1 (stereo unspecified),-0.7,-0.3,1.1,-15.4,-6.9,nt,nt
Cc1[nH]c2ccc(Br)cc2c1CCNC(=O)c1cc2ccccc2oc1=O,nt,-0.3,0.1,nt,nt,nt,nt
CCCCC(O)CN1CCC(c2ccccc2)CC1 (stereo unspecified),-0.6,52.0*,-25.3,-47.2,48.3*,-10.4%,2.0%
COCCNC(=S)N1CCc2cc(OC)c(OC)cc2C1COc1ccc(C(C)C)cc1 (stereo unspecified),-2.0,1.1,2.1,-1.3,4.5,nt,nt
Cn1cc(CN2CCC(O)CC2)c(-c2ccc(Oc3ccccc3)cc2)n1,-6.9,0.8,-13.6,-12.4,10.3,nt,nt
O=C(CSc1nnc(-c2cccnc2)o1)Nc1cccc(F)c1,-2.4,-0.2,-5.6,-3.2,19.9,nt,nt
Oc1ccc(CNCC2COc3ccccc3O2)cc1 (stereo unspecified),11.0,68.4*,-27.6,-28.3,185.0*,-3.6%,19.0%
SMILES,D2 ag-1,D2 ag-2,D2 PAM-1,D2 PAM-2,D2 antag,D3 arrestin ag,D2 ag-3
OC(COc1ccccc1)CN1CCN(c2ncccn2)CC1 (stereo unspecified),-0.3,9.0,-5.2,-8.1,38.7*,15.0%,9.7%
CCCC(=O)Nc1ccc2c(c1)nc(CCN1CCN(c3ccccn3)CC1)n2C,7.7,67.3*,-21.8,-9.9,46.8*,?,?
Fc1ccccc1N1CCN(Cc2cnc(Cl)s2)CC1,52.4*,nt,nt,?,nt,?,3.16µM*
Cc1cc(C)nc(NNS(=O)(=O)c2ccc(Cl)cc2)n1,-15.0,nt,nt,-39.9,nt,nt,nt
OC(COc1ccc2ccccc2c1)CN1CCN(c2ccc(F)cc2)CC1 (stereo unspecified),0.8,52.8*,-27.2,3.7,20.2,?,29.8%
COc1cccc(CN2CCN(c3ncccn3)CC2)c1,55.1*,93.0*,-29.1,26.3,95.0*,?,0.631µM*
CC(OC(=O)Cc1ccc(Cl)cc1)C(=O)NC1CCCCC1C (stereo unspecified),1.3,-0.3,0.7,0.8,-2.9,-0.4%,-3.4%
COc1ccc(N2CCN(CCCn3c(=S)[nH]c4ncccc4c3=O)CC2)cc1,1.4,-0.4,8.3,-31.3,2.1,nt,nt
O=C(NC(=S)N1CCN(C/C=C/c2ccccc2)CC1)c1ccco1,-4.6,48.0*,-17.9,-14.7,9.2,1.5%,-2.1%
C/C(=N\NC(=O)c1nnn(-c2nonc2N)c1-c1ccc2c(c1)OCO2)c1ccccc1,-3.9,9.7,24.0,3.5,-57.8,-8.3%,-6.8%
O=C1C=C(c2ccc3ccccc3c2)C[C@@H](c2ccc(Cl)cc2)C1,-0.1,0.6,-1.5,-6.1,-9.2,-11.4%,-2.2%
COCc1ccc(-c2c(-c3ccccc3OC)sc3cc4c(cc23)OCO4)cc1,-2.3,-0.4,7.8,-6.4,39.9*,0.9%,-3.4%
COc1ccc(C)cc1NC(=O)C(Sc1nnc(-c2cccs2)o1)c1ccccc1 (stereo unspecified),-1.7,-0.8,8.0,-6.6,12.6,-14.8%,-2.7%
OC(Cc1ccccc1)c1ncc(-c2ccc3ccccc3c2)[nH]1 (stereo unspecified),-2.0,nt,nt,-6.8,nt,nt,nt
CC1(C(=O)NCCC#N)CCN1C(=O)C1(c2ccccc2)CCCC1 (stereo unspecified),-3.6,nt,nt,-0.9,nt,nt,nt
CCOC(=O)N1CCC(N2CCCC(C(=O)c3ccccc3OC)C2)CC1 (stereo unspecified),?,73.7*,-14.8,10.1,70.3*,-2.4%,?
